Hits are enriched below; roughly 1.8% of the tested compounds scored in any of these assays.
p53ts 32C kill: qHTS Screen for Compounds that Selectively Target Cancer Cells with p53 Mutations: Cytotoxicity of p53ts Cells at the Permissive Temperature; 130,000 tested, 0.93% active; H1299-p53A138V at 32C, ATP luminescence viability, 24 h; AID 924, 2007; Potency, µM (series often up to 46.1 µM), without a hit: at the highest dose activity change, negative = cytotoxicity, actives largely listed as cytotoxic;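 note: 0% = DMSO and -100% = full killing by reference compound; nearly all actives have a fitted effect of over 55% in size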
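ATP-content luminescence (ATPlite) read-out after 24 h compound exposure at 32C in H1299-p53A138V cells (600/well). Tested up to 46 uM. Normalized to DMSO (0%) and 100 uM tamoxifen (100% killing); Hill-fit AC50.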
Peg3 imprint: qHTS Assay for Compounds that Induce Erasure of Genomic Imprints. mouse ES Peg3-LacZ reporter, beta-gal luminescence, 40 h. AID 1948, 2009. 110,000 tested, 0.02% active. Potency, µM (series often up to 60.7 µM), for the others: at the highest dose activity change, positive = activation, hits mostly activators
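Imprint erasure is scored as LacZ activity from the silenced maternal Peg3 allele in feeder-free female ES cells cultured 40 h with LIF. Luminescence is normalized to in-plate negative controls and fitted to the Hill equation.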
p53ts 39C tox: qHTS Screen for Compounds that Selectively Target Cancer Cells with p53 Mutations: Cytotoxicity of p53ts Cells at the Nonpermissive Temperature | H1299-p53A138V viability at 39C, ATP luminescence, 24 h | Potency, µM (highest dose often 46.1 µM), for inactives: at the highest dose activity change, negative = cell killing, actives largely listed as cytotoxic | 130,000 tested, 1.5% active; note: % is set by controls: 0 for no effect and ±100 for the full control effect; nearly all actives have a fitted effect of over 55% in size
IkB signaling: IkB Signaling; ABC-DLBCL IkBa-CBG/CBR dual luciferase ratio, 4 h; response scale: scaled: untreated 0%, proteasome inhibitor 100%; Potency, µM (doses to about 57.1 µM), for inactives: top-dose IkBa stabilization activation; 110,000 tested, 0.04% active; active = well fitted curve in the direction sought with a large enough effect in the signal ratio, not every such curve was filed as active; inconclusive = small, poorly fitted or top-dose-only effect, or a change in a side signal; the % refers to the signal ratio;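 note: the direction sought is a rising ratio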
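Curves were fitted separately to fusion (green), unfused (red) and ratio luminescence, then classed by r2, magnitude and activity. Cells: OCI-Ly3, 4 h compound plus doxycycline at 37C; 10 uM MG-132 defined full response.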
The depositor's hits bear a star; u = inconclusive; x = no result shown; ! = not active in a repeat; [ ] = another dose, or the depositor's remark. Unless noted, calls come from the whole dose curve; as a rule, active = well fitted curve in the direction sought with a large enough effect; inconclusive = small, poorly fitted or top-dose-only effect, or another doubt; inactive = no such curve, though single readings can be large; an effect the other way counts as inactive or inconclusive. Potency is the fitted concentration of half-maximal effect.

SMILES	p53ts 32C kill	Peg3 imprint	p53ts 39C tox	IkB signaling
CC1CC[C@@]2(OC1)O[C@@H]1[C@@H](O)[C@H]3C4CC[C@H]5C[C@@H](O[C@@H]6O[C@H](CO)[C@H](O[C@@H]7O[C@H](CO)[C@@H](O)[C@H](O[C@@H]8OC[C@@H](O)[C@H](O)[C@H]8O)[C@H]7O[C@@H]7O[C@H](CO)[C@@H](O)[C@H](O[C@@H]8O[C@H](CO)[C@@H](O)[C@H](O)[C@H]8O)[C@H]7O)[C@H](O)[C@H]6O)[C@H](O)C[C@]5(C)C4CC[C@]3(C)[C@H]1[C@@H]2C (stereo partly specified)	12.6µM*	-22.3%	12.6µM*	x
CN(C)[C@@H]1C(=O)C(C(N)=O)=C(O)[C@]2(O)C(=O)C3=C(O)c4c(O)cccc4[C@@](C)(O)[C@@H]3C[C@@H]12	x	x	x	2.5%[11.4 µM]
CN1C[C@@H](CS(=O)(=O)N(C)C)C[C@H]2c3cccc4c3c(cn4C)C[C@@H]21	-4.0%	x	-8.3%	-2.4%
CN(C(=O)Cc1ccc(Cl)c(Cl)c1)[C@H](CN1CCCC1)c1cccc(N=C=S)c1	31.6µM*	-29.8%	31.6µM*	u
CC(C)(C)[C@@]1(O)C[C@@H]2OC(=O)C[C@@]23C(=O)O[C@H]2OC(=O)[C@@H](O)[C@]231	x	x	x	0.5%[11.4 µM]
Cc1oc(-c2ccccc2Cl)nc1CN1C(=O)CN=C(c2ccccc2)c2cc(Cl)ccc21	-4.4%	-14.4%[10.9 µM]	-8.0%	u
Oc1ccc([C@H](O)C2CCCCN2)cc1O (stereo partly specified)	x	-10.1%[10.9 µM]	x	x
C[C@@H]1O[C@@H](O[C@H]2C[C@@H](O)[C@]3(CO)[C@@H]4[C@@H](O)C[C@]5(C)[C@H]([C@@H]6COC(=O)C6)CC[C@@]5(O)[C@H]4CC[C@@]3(O)C2)[C@H](O)[C@H](O)[C@@H]1O	u	x	u	-5.1%
Cc1ccccc1Cn1cccc(C(=O)Nc2nc3ccccc3s2)c1=O	10.7%	-29.5%[10.9 µM]	10µM*	3.3%
O=C(O)/C=C\c1ccc[c]([Sb](=[O])([OH])[OH])c1	8.7%[9.22 µM]	x	10.7%[9.22 µM]	1.7%[11.4 µM]
CCC(C)C(=O)c1c(O)c(C)c2oc3c(C)c(O)c(C(=O)C(C)CC)c(O)c3c2c1O (stereo unspecified)	12.6µM*	6.2%	12.6µM*	x
CCCOC(=O)COc1cc(C)cc2oc(=O)c3c(c12)CCC3	0.9%	-10.9%	-2.1%	1.6%
CC(C)C[C@H](NP(=O)(O)O[C@@H]1O[C@@H](C)[C@@H](O)[C@@H](O)[C@H]1O)C(=O)N[C@@H](Cc1c[nH]c2ccccc12)C(=O)O	11.2%	x	8.5%	5.3%
O=C(O)c1cc(O)c(O)c(O)c1	12.6µM*	-94.3%	10µM*	0.0%
COc1ccc2c3c1O[C@@H]1C(=O)CC[C@@]4(O)[C@@H](C2)N(CC2CC2)CC[C@]314	14.2%	x	13.7%	-5.6%
C[C@@]12CC[C@H]3[C@@H](CCC4=CC(=O)CC[C@]43C)[C@H]1CCC2=O	x	x	x	-4.0%
O=C(O)[C@@H]1[C@H](C(=O)O)[C@]2(Cl)C(Cl)=C(Cl)[C@@]1(Cl)C2(Cl)Cl	u	1.8%[10.9 µM]	1µM*	3.16µM*
N[C@]1(C(=O)O)CC[C@@H](C(=O)O)C1	x	x	x	0.3%
O[N+]1=CC=CCC1=S.On1ccccc1=S.[Zn]	0.794µM*	-30.7%	3.98µM*	x
CCOc1ccc2nc(NC(=O)c3cccn(Cc4ccc(C)cc4)c3=O)sc2c1	0.3%	8.9%[10.9 µM]	1.2%	-2.0%
[O]=[Cr](=[O])([OH])[O][Cr](=[O])(=[O])[OH]	-5.2%[1.84 µM]	-18.0%	10µM*	5.6%
COc1ccc(C(=O)O)cc1OC	-17.6%	-0.5%	-2.8%	x
O=C(Cn1c(=O)n(Cc2ccccc2)c(=O)c2sc3ccccc3c21)NCc1ccccc1Cl	12.6µM*	13.5%[10.9 µM]	31.6µM*	0.1%
Cc1ccc(C(=O)COC(=O)c2cccc(NC(=O)c3ccc(Br)cc3)c2)cc1	u	-15.9%[10.9 µM]	7.94µM*	u
CNCCc1ccc(O)c(O)c1	u	-44.2%	20µM*	-0.2%
SMILES	p53ts 32C kill	Peg3 imprint	p53ts 39C tox	IkB signaling
Oc1ccc2c3c1O[C@H]1c4c(c5ccccc5n4Cc4ccccc4)C[C@]4(O)[C@H](C2)N(CC2CC2)CC[C@@]314	u	-28.7%	31.6µM*	u
COC(=O)[C@]1(C)CC[C@@]2(C)CC[C@@]3(C)C4=CC=C5C(=CC(=O)C(O)=C5C)[C@@]4(C)CC[C@@]3(C)C2C1 (stereo partly specified)	10µM*	-45.0%	12.6µM*	x
NC(=O)CI	6.31µM*	-33.7%	5.01µM*	2.3%
COc1ccc2c(c[n+](C)c3c4cc5c(cc4ccc23)OCO5)c1OC	5.01µM*	-32.0%	12.6µM*	u
CC(C)[C@H]1C(=O)N2CCC[C@@H]2[C@]2(O)O[C@@](NC(=O)[C@H]3C=C4c5cccc6[nH]cc(c56)C[C@H]4N(C)C3)(C(C)C)C(=O)N12	x	x	x	-1.3%[11.4 µM]
c1cc(OCC2CO2)cc(OCC2CO2)c1 (stereo unspecified)	-3.5%[1.84 µM]	2.9%	25.1µM*	u
[Cd+2].[Cl-].[Cl-]	x	-22.4%	1.26µM*	3.98µM*
N[C@@H](Cc1cc(O)c(O)cc1O)C(=O)O	7.7%	x	9.3%	1.3%
CCN1C[C@@]2(C)CC[C@H](O)[C@@]34[C@@H]5C[C@H]6[C@H](O)[C@@H]5[C@](O)(C[C@@H]6OC)[C@H](C[C@@H]23)[C@H]14	x	x	x	0.0%[11.4 µM]
O=C(O)CN1CCN(CC(=O)O)CC(=O)[O][Hg][O]C(=O)C1	-25.8%[9.22 µM]	-68.9%[10.9 µM]	-25.7%[9.22 µM]	3.98µM*
O=c1[nH]c2ccccc2n1C1CCN(CCCC(c2ccc(F)cc2)c2ccc(F)cc2)CC1	25.1µM*!	-28.0%	15.8µM*	0.6%
CCCN1CCc2cccc3c2[C@@H]1Cc1ccc(O)c(O)c1-3	-23.6%	x	u	13.6%
NC1=NC([S][Hg][c]2ccc(N)cc2)c2ncn([C@@H]3O[C@H](CO)[C@@H](O)[C@@H]3O)c2N1 (stereo partly specified)	x	3.7%[10.9 µM]	x	x
COc1ccc(/C=C/C(=O)Nc2ccc(C)cc2)cc1	u	-14.0%[10.9 µM]	-13.9%	6.4%
CCc1ccccc1Nc1nn2c(=O)c3ccc(C(=O)Nc4cc(C)cc(C)c4)cc3nc2s1	3.16µM*	1.2%[10.9 µM]	3.98µM*	u

Screens: PubChem BioAssay, National Center for Advancing Translational Sciences (NCATS)
